# Experimental data published in PubChem BioAssay (EPA / NIEHS).
# Inconclusive results are not listed. Calls of active or inactive are those of the source. How the source made its calls, unless noted: active means hit-call score of the fitted dose curve at least 0.9, where 1 is the maximum; inactive means score below 0.9.
# Key:
# TIMP1, TIMP1 (gene 7076) = assay: LTEA_HepaRG_TIMP1: Life Technologies and Expression Analysis (LTEA) Assay for TIMP1 using HepaRG (AID 2283534); conditions: mRNA level, 48 h; actives raise or lower the signal;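 further: TaqMan qRT-PCR signal normalized to ACTB GAPDH and POLR2A housekeeping genes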
# Procedure, shortened: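 Differentiated human HepaRG cells in serum-free induction medium were exposed 48 h to chemicals (8 half-log concentrations, top 100 uM, 0.5% DMSO). TIMP1 mRNA was quantified by TaqMan qRT-PCR, normalized to ACTB/GAPDH/POLR2A; bidirectional fit versus DMSO.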
# [1] = read-out: Tumor necrosis factor receptor 1 (TNFRSF1A), TNFRSF1A (gene 7132); assay: LTEA_HepaRG_TNFRSF1A: Life Technologies and Expression Analysis (LTEA) Assay for Tumor necrosis factor receptor 1 (TNFRSF1A) using HepaRG (AID 2283535); conditions: mRNA level, 48 h; actives raise or lower the signal
# Procedure, shortened: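 Differentiated human HepaRG cells were exposed in duplicate for 48 h in serum-free induction medium to eight concentrations (top 100 uM, half-log steps, 0.5% DMSO). TNFRSF1A mRNA was quantified by qRT-PCR, normalized to ACTB, GAPDH and POLR2A, then fitted bidirectionally against DMSO.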
# [2] = read-out: Thyroid Hormone Responsive (THRSP), THRSP (gene 7069); assay: LTEA_HepaRG_THRSP: Life Technologies and Expression Analysis (LTEA) Assay for Thyroid Hormone Responsive (THRSP) using HepaRG (AID 2283536); conditions: mRNA level, 48 h; actives raise or lower the signal
# Procedure, shortened: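 THRSP transcript quantified by Fluidigm qRT-PCR against three housekeeping genes after 48 h chemical exposure of HepaRG cells in serum-free induction medium; eight-point half-log series, top 100 uM, 0.5% DMSO vehicle, duplicate wells.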
# [3] = read-out: Cellular tumor antigen p53 (Homo sapiens) (UniProt P04637); assay: LTEA_HepaRG_TP53: Life Technologies and Expression Analysis (LTEA) Assay for Tumor Protein P53 (TP53) using HepaRG (AID 2283537); conditions: mRNA level, 48 h; actives raise or lower the signal
# Procedure, shortened: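 Gain or loss of TP53 mRNA signal is scored relative to 0.5% DMSO after 48 h chemical treatment of HepaRG liver cells, tested in duplicate at eight half-log concentrations up to 100 uM.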
# [4] = read-out: UDP glucuronosyltransferase (UGT1A1), UGT1A1 (gene 54658); assay: LTEA_HepaRG_UGT1A1: Life Technologies and Expression Analysis (LTEA) Assay for UDP glucuronosyltransferase (UGT1A1) using HepaRG (AID 2283538); conditions: mRNA level, 48 h; actives raise or lower the signal
# Procedure, shortened: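 HepaRG, 48 h chemical exposure (top 100 uM, half-log 8-pt, 0.5% DMSO vehicle), duplicate wells; qRT-PCR (TaqMan, Fluidigm array) for UGT1A1 mRNA, housekeeping-normalized; bidirectional curve fit vs DMSO baseline.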
# [5] = read-out: UDP glucuronosyltransferase (UGT1A6), UGT1A6 (gene 54578); assay: LTEA_HepaRG_UGT1A6: Life Technologies and Expression Analysis (LTEA) Assay for UDP glucuronosyltransferase (UGT1A6) using HepaRG (AID 2283539); conditions: mRNA level, 48 h; actives raise or lower the signal
# Procedure, shortened: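 Human HepaRG cells were dosed for 48 h in serum-free induction medium with 0.5% DMSO vehicle, eight-point half-log series from 100 uM, in duplicate. UGT1A6 mRNA was measured by qRT-PCR, normalized to ACTB, GAPDH, POLR2A, and fitted bidirectionally against DMSO.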
# [6] = read-out: X-box binding protein 1 (XBP1), XBP1 (gene 7494); assay: LTEA_HepaRG_XBP1: Life Technologies and Expression Analysis (LTEA) Assay for X-box binding protein 1 (XBP1) using HepaRG (AID 2283540); conditions: mRNA level, 48 h; actives raise or lower the signal
# Procedure, shortened: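 Differentiated human HepaRG cells in serum-free induction medium were exposed in duplicate for 48 h to eight half-log concentrations up to 100 uM in 0.5% DMSO. XBP1 mRNA was quantified by qRT-PCR, normalised to ACTB, GAPDH and POLR2A, with bidirectional fitting against DMSO.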
# [7] = LTEA_HepaRG_LDH_cytotoxicity: Cytotoxicity Assessment in the Life Technologies and Expression Analysis (LTEA) Assay (AID 2283563; active means hit-call score of the fitted dose curve at least 0.9, where 1 is the maximum)
# Procedure, shortened: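 Differentiated human HepaRG cells, plated 48 h beforehand, were switched to serum-free induction medium and exposed for 48 h to eight half-log concentrations (top 100 uM) in 0.5% DMSO. LDH was measured in spent medium; activity was fitted relative to DMSO vehicle.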
# [8] = ATG_XTT_Cytotoxicity: Cytotoxicity Assessment in the Attagene TRANS-FACTORIAL HepG2 Assay (AID 2283584; active means hit-call score of the fitted dose curve at least 0.9, where 1 is the maximum)
# Procedure, shortened: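 HepG2 human liver cells, transiently transfected with multiple GAL4-UAS reporter units, were dosed and read at 24 h by XTT as cell number. Loss of signal was fitted relative to DMSO negative control baseline.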
# [9] = target: Cellular tumor antigen p53 (Homo sapiens) (UniProt P04637); assay: TOX21_p53_BLA_p2_ratio: Tox21 HCT-116 p53 Agonism Beta-lactamase Assay, Ratio, Phase 2 (AID 2283592; active means hit-call score of the fitted dose curve at least 0.9, where 1 is the maximum)
# Procedure, shortened: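 Ratio endpoint: beta-lactamase cleavage of CCF4-AM, blue (460 nm) over green (530 nm). HCT116 reporter line; 16 h treatment, 37C; substrate 2 h RT.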
# Cellular tumor antigen p53 (Homo sapiens), sequence (P04637 whole entry, looked up): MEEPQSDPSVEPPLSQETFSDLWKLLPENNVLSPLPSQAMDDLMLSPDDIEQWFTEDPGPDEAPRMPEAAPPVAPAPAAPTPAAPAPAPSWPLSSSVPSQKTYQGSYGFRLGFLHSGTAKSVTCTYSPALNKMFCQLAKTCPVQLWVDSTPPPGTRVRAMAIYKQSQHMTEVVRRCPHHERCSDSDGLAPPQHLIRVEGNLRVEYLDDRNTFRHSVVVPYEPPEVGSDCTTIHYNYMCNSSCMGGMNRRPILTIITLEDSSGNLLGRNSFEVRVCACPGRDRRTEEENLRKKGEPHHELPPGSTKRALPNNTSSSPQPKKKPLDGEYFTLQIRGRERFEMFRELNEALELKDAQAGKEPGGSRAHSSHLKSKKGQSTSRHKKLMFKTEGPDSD
compound,measurement,setting,value
O=C1CN(N=Cc2ccc([N+](=O)[O-])o2)C(=O)N1,outcome,"TIMP1, TIMP1 (gene 7076)",inactive
same,outcome,[1],inactive
same,AC50,[2],9.92 µM (active)
same,outcome,[3],inactive
same,outcome,[4],inactive
same,outcome,[5],inactive
same,outcome,[6],inactive
same,outcome,[7],inactive
same,outcome,[8],inactive
same,outcome,[9],inactive
O=C(O)[C@H](O)[C@@H](O)C(=O)O,outcome,"TIMP1, TIMP1 (gene 7076)",inactive
same,outcome,[1],inactive
same,outcome,[2],inactive
same,outcome,[4],inactive
same,outcome,[5],inactive
same,outcome,[6],inactive
same,outcome,[7],inactive
OCc1ccccc1,outcome,"TIMP1, TIMP1 (gene 7076)",inactive
same,outcome,[1],inactive
same,outcome,[2],inactive
same,outcome,[4],inactive
same,outcome,[5],inactive
same,outcome,[6],inactive
same,outcome,[7],inactive
OC[C@H]1O[C@@](CO)(O[C@H]2O[C@H](CO)[C@@H](O)[C@H](O)[C@H]2O)[C@@H](O)[C@@H]1O,outcome,"TIMP1, TIMP1 (gene 7076)",inactive
same,outcome,[1],inactive
same,outcome,[2],inactive
same,outcome,[4],inactive
same,outcome,[5],inactive
same,outcome,[6],inactive
same,outcome,[7],inactive
NC(=O)N(O)[C@@H]1COc2cc(OCc3ccccc3)ccc21,outcome,"TIMP1, TIMP1 (gene 7076)",inactive
same,outcome,[1],inactive
same,outcome,[4],inactive
same,outcome,[5],inactive
same,outcome,[6],inactive
same,outcome,[7],inactive
CCCCCCCCCCCCCCO,outcome,"TIMP1, TIMP1 (gene 7076)",inactive
same,outcome,[1],inactive
same,outcome,[3],inactive
same,outcome,[4],inactive
same,outcome,[5],inactive
same,outcome,[6],inactive
same,outcome,[7],inactive
same,outcome,[9],inactive
CCn1nc(C)c2c1C(=O)NCC(c1ccc(O)cc1)=N2,outcome,"TIMP1, TIMP1 (gene 7076)",inactive
same,outcome,[1],inactive
same,outcome,[3],inactive
same,AC50,[4],34.1 µM (active)
same,outcome,[5],inactive
same,outcome,[6],inactive
same,outcome,[7],inactive
same,outcome,[9],inactive
CC(C)CCCCCCOC(=O)C1CCCCC1C(=O)OCCCCCCC(C)C (configuration not stated),outcome,"TIMP1, TIMP1 (gene 7076)",inactive
same,AC50,[1],0.00316 µM (active)
same,outcome,[4],inactive
same,outcome,[5],inactive
same,outcome,[6],inactive
same,outcome,[7],inactive
O=C(NO)C1(NS(=O)(=O)c2ccc(Oc3ccc(F)cc3)cc2)CCOCC1,outcome,"TIMP1, TIMP1 (gene 7076)",inactive
same,outcome,[1],inactive
same,AC50,[4],12.2 µM (active)
same,AC50,[5],77.7 µM (active)
same,outcome,[6],inactive
same,outcome,[7],inactive
O=C(N[C@H](CO)[C@H](O)c1ccc([N+](=O)[O-])cc1)C(Cl)Cl,outcome,[9],inactive
Cn1c(=O)c2[nH]cnc2n(C)c1=O,outcome,"TIMP1, TIMP1 (gene 7076)",inactive
same,AC50,[1],0.276 µM (active)
same,outcome,[3],inactive
same,outcome,[4],inactive
same,outcome,[5],inactive
same,outcome,[6],inactive
same,outcome,[7],inactive
same,outcome,[9],inactive
CCOc1ccc2[nH]cc(C(=O)NCc3ccccc3)c(=O)c2n1,outcome,"TIMP1, TIMP1 (gene 7076)",inactive
same,outcome,[1],inactive
same,outcome,[4],inactive
same,outcome,[5],inactive
same,outcome,[6],inactive
same,outcome,[7],inactive
NNC(=O)c1ccncc1,outcome,"TIMP1, TIMP1 (gene 7076)",inactive
same,outcome,[1],inactive
same,outcome,[3],inactive
same,outcome,[4],inactive
same,outcome,[5],inactive
same,outcome,[6],inactive
same,outcome,[7],inactive
same,outcome,[9],inactive
OC(CCl)CCl,outcome,"TIMP1, TIMP1 (gene 7076)",inactive
same,outcome,[1],inactive
same,outcome,[3],inactive
same,outcome,[4],inactive
same,outcome,[5],inactive
same,outcome,[6],inactive
same,outcome,[7],inactive
same,outcome,[9],inactive
CCCOc1ccc(S(=O)(=O)N2CCN(CC)CC2)cc1-c1nc2c(CC)n(Cc3ccccn3)nc2c(=O)[nH]1,outcome,"TIMP1, TIMP1 (gene 7076)",inactive
same,outcome,[1],inactive
same,AC50,[4],4.74 µM (active)
same,outcome,[5],inactive
same,outcome,[6],inactive
same,outcome,[7],inactive
NC(=O)N1c2ccccc2C=Cc2ccccc21,outcome,"TIMP1, TIMP1 (gene 7076)",inactive
same,outcome,[1],inactive
same,AC50,[4],21.6 µM (active)
same,outcome,[5],inactive
same,outcome,[6],inactive
same,outcome,[7],inactive
OCc1c[nH]c2ccccc12,AC50,[9],86.5 µM (active)
CC(C)CC(C)O (configuration not stated),outcome,"TIMP1, TIMP1 (gene 7076)",inactive
same,outcome,[1],inactive
same,outcome,[4],inactive
same,outcome,[5],inactive
same,outcome,[6],inactive
same,outcome,[7],inactive
Cc1ccc(S(=O)(=O)NC(=O)NN2CCCCCC2)cc1,outcome,"TIMP1, TIMP1 (gene 7076)",inactive
same,outcome,[1],inactive
same,outcome,[4],inactive
same,outcome,[5],inactive
same,outcome,[6],inactive
same,outcome,[7],inactive
O=C(O)c1cccc(C(=O)O)c1,outcome,"TIMP1, TIMP1 (gene 7076)",inactive
same,outcome,[1],inactive
same,outcome,[4],inactive
same,outcome,[5],inactive
same,outcome,[6],inactive
same,outcome,[7],inactive
